Shown is part of a subset that was picked to be rich in hits.
p53ts 39C tox: p53ts cell cytotoxicity, nonpermissive temperature; H1299-p53A138V viability at 39C, ATP luminescence, 24 h; Potency, µM (top dose mostly 46.1 µM), inactives show at the highest dose activity change, negative = cell killing, actives largely listed as cytotoxic; 130,000 tested, 1.5% active; AID 902; further: potency means the concentration at half of the fitted maximal effect; on the % scale 0 is the no-effect control and ±100 the full control effect; nearly all actives have a fitted effect of over 55% in size
Imprint erasure: induces erasure of genomic imprints in mouse ES cells; Potency, µM (titrated, usually from 60.7 µM), for inactives: at the top dose activity change, positive = activation, hits mostly activators; 110,000 tested, 0.02% active; AID 1948; mouse ES Peg3-LacZ reporter, beta-gal luminescence, 40 h; further: potency means the concentration at half of the fitted maximal effect
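Gelatin-coated wells received 300 freshly trypsinized female ES cells with a Peg3LacZ-Neo reporter on the maternal allele, then incubated 40 hours at 37C. BetaGlo was added for 5 minutes at room temperature before a single luminescence read.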
IMPase inh: membrane-permeable compound that blocks inositol monophosphatase; 120,000 tested, under 10 active; CHO-M1 cells, IP1 accumulation, HTRF TR-FRET ratio; P97697; AID 901; inhibition (IP1 accumulation), % at 46.1 µM; active means well fitted curve in the direction sought with a large enough effect in the signal ratio, not every such curve was filed as active; inconclusive means small, poorly fitted or top-dose-only effect, or a change in a side signal; inactive means no such curve, though single readings can be large or run the other way; the % refers to the signal ratio;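 further: cells stimulated with carbachol in lithium chloride buffer; plate controls were DMSO basal wells for no effect and reference inhibitor wells for full effect; higher means more IMPase inhibition seen as more IP1 and lower FRET ratio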
Target sequence (P97697 whole entry, looked up): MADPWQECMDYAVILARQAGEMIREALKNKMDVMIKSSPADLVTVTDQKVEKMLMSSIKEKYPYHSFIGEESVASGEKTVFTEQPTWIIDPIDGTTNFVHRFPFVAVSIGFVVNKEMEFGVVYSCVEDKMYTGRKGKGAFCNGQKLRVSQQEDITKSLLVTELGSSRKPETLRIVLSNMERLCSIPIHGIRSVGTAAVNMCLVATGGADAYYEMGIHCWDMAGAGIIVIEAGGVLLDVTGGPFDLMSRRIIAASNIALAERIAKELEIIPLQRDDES
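CHO-M1 cells (CHO stably expressing M1 receptor), compound up to 46 uM final, stimulated with carbachol (50 uM as added) in buffer with 50mM LiCl, pH 7.4, 30 min at 37C. Cytosolic IP1 read by TR-FRET; AC50 from Hill fits.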
IkB sig inh: inhibitors of IkB signaling in ABC-DLBCL cells; ABC-DLBCL IkBa-CBG/CBR dual luciferase ratio, 4 h; response scale: scaled: untreated 0%, proteasome inhibitor 100%; AID 445; 110,000 tested, 0.04% active; Potency, µM (doses to about 57.1 µM), inactives show at the highest dose IkBa stabilization activation; active means well fitted curve in the direction sought with a large enough effect in the signal ratio, not every such curve was filed as active; inconclusive means small, poorly fitted or top-dose-only effect, or a change in a side signal; the % refers to the signal ratio;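 further: potency means the concentration at half of the fitted maximal effect; the direction sought is a rising ratio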
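In this assay, an IκBα–CBG68 fusion accumulates when IKK-driven degradation is blocked; native CBR normalizes for cell number. OCI-Ly3 cells were treated 4 h with compound and doxycycline, then green and red light read after Chroma-Glo addition.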
FLuc inh: blocks Photinus pyralis firefly luciferase activity; Potency, µM (top dose mostly 57.1 µM), for inactives: at the highest dose activity change, negative = inhibition, actives largely listed as inhibitors; 72,000 tested, 2.2% active; P08659; purified firefly luciferase, luminescence, 8 min; further: potency means the concentration at half of the fitted maximal effect; on the % scale 0 is the no-effect control and ±100 the full control effect; nearly all actives have a fitted effect of over 40% in size
Target sequence (P08659 whole entry, looked up): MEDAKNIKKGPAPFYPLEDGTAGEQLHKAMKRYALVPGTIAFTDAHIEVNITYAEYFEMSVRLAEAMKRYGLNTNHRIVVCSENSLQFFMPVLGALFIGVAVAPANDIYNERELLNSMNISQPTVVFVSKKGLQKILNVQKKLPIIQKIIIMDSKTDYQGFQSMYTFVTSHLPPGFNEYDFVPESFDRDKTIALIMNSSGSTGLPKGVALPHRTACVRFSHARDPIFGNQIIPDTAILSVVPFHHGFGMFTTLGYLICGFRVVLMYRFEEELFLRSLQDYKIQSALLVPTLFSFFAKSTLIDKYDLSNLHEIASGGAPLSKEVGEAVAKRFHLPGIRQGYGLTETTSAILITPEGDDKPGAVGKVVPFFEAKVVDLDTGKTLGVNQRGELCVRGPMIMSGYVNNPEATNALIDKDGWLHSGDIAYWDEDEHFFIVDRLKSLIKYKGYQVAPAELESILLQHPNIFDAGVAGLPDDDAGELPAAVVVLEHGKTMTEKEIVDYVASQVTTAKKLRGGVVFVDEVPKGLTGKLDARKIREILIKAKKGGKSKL
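Inhibition of light generation by firefly luciferase from ATP and luciferin was profiled with concentration-response curves per sample, ATP held at 10 uM within the enzyme's linear range. Plates were read by luminescence after an 8-minute ambient incubation.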
p53ts 32C kill: cytotoxicity in p53ts cells at permissive temperature. H1299-p53A138V at 32C, ATP luminescence viability, 24 h. Potency, µM (highest dose often 46.1 µM), inactives show at the highest dose activity change, negative = cytotoxicity, usual class: cytotoxic. 130,000 tested, 0.93% active. AID 924;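 further: potency means the concentration at half of the fitted maximal effect; 0% = DMSO and -100% = full killing by reference compound; nearly all actives have a fitted effect of over 55% in size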
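Viability by ATPlite luminescence after 24 h compound treatment (up to 46 uM) at the permissive 32C. Cells are H1299 carrying p53 A138V. Scale runs from DMSO basal to 100 uM tamoxifen as full kill; AC50 from Hill fits.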
* = called active by the depositor; ? = inconclusive; / = no result given; ! = not active in a repeat; [ ] = remark or other dose. Unless noted, the call rests on the fitted dose curve; in most records, active means well fitted curve in the direction sought with a large enough effect; inconclusive means small, poorly fitted or top-dose-only effect, or another doubt; inactive means no such curve, though single readings can be large; an effect the other way counts as inactive or inconclusive.

SMILES	p53ts 39C tox	Imprint erasure	IMPase inh	IkB sig inh	FLuc inh	p53ts 32C kill
Cc1[nH]c2ccccc2c1SCC(=O)N1CCOCC1	13µM*	-37%	1	1%	1%	-5%
CC(=O)O[C@](C)(CCC=C(C)C)C1CC=C(C)CC1 (stereo partly specified)	7%	24%	/	/	/	-16%
O=C(Cn1c(=O)n(Cc2ccccc2)c(=O)c2oc3ccccc3c21)Nc1ccc(Cl)cc1	-9%	-17%[10.9 µM]	/	?	/	-2%
CC(C)CC(=O)Nc1cccc(-c2cn3ccsc3n2)c1	?	-11%	15	0%	16µM*	?
COc1ccc(Cc2nnc(SCC(=O)Nc3ncc(C)s3)o2)cc1	2%	-6%	-1	6%	0%	0%
CCCCN(CC)S(=O)(=O)c1ccc(C(=O)Nc2nnc(-c3ccccc3Cl)o2)cc1	-11%	-19%	-8	1%	2%	1%
Cc1ccc(-n2ncc3c(N(C)C)ncnc32)cc1Cl	7.9µM*	-28%[10.9 µM]	/	-2%	/	?
C/C=C(/C)C#N	6%	5%	/	0%	/	-16%[1.84 µM]
COc1ccc2nc(C(C)O)[nH]c2c1 (stereo unspecified)	-1%	/	?	/	/	-5%
COc1ccc(NC(=O)c2cc(-c3ccc(O)cc3)on2)cc1OC	4%	-12%	/	?	-10%	-4%
Nc1ccc(Cl)cc1[N+](=O)[O-]	-2%	-4%	/	-1%	/	3%[1.84 µM]
O=C(Nc1ccc(Br)cc1)c1ccc(F)c(S(=O)(=O)NC2CCCCCC2)c1	13µM*	-25%[10.9 µM]	/	?	/	?
O=S(=O)(c1cccs1)N1CCN(Cc2nc3ccccc3s2)CC1	-2%	-15%	4	?	-9%	9%
COc1cccc(-c2nnc(-c3ccc(C)o3)o2)c1	11µM*	/	-7	/	/	13µM*
Cc1ccc(-n2ncc3c(Nc4ccccc4C)ncnc32)cc1	?	-12%[10.9 µM]	/	?	/	?
CCOc1ccccc1NC(=O)Cn1c(=O)n(-c2ccc(C)c(C)c2)c(=O)c2c(C)c(C(=O)N(C)C)sc21	13µM*	25%[10.9 µM]	/	-1%	/	-3%
CCCNC(=O)OC[C@@H]1O[C@H](CCO/N=C\[C@@H](C)[C@H](OCc2ccccc2)C(C)C)C=C[C@@H]1Oc1ccc(OC)cc1	5%[9.22 µM]	/	/	/	0%[11.4 µM]	4%[9.22 µM]
CC(NC(=O)c1ccc2c(c1)CCN2S(C)(=O)=O)c1ccccc1 (stereo unspecified)	4%	-8%[10.9 µM]	/	-1%	/	-8%
NC(=O)c1ccc(NC(=O)c2ccc3c(c2)OCO3)cc1	/	/	3	/	/	/
CCOc1ccc(OCC(O)CNC2CCN(Cc3ccccc3)CC2)cc1 (stereo unspecified)	/	/	1	/	/	/
CC1(C)[C@@H](O)CC[C@@]2(C)[C@H]1CC[C@]1(C)[C@H]2C(=O)C=C2[C@@H]3C[C@@](C)(C(=O)O)CC[C@]3(C)CC[C@@]21C	/	/	/	1%[11.4 µM]	1%[11.4 µM]	/
COc1ccc(Cn2c(C3CC3)nc3ccc(NC(C)=O)cc3c2=O)cc1	-5%	-68%	5	2%	20µM*	-16%
COc1cc(OC)c(NC(=O)Nc2nnc(N(C)C3CCCCC3)s2)cc1Cl	-1%	-8%[10.9 µM]	/	-2%	/	5%
Cc1ccc2nc(N/N=C\c3cccc(C)n3)cc(C)c2c1	-2%[9.22 µM]	-13%[10.9 µM]	/	0%[11.4 µM]	-14%[11.4 µM]	3%[9.22 µM]
C=CCCCCCC	-18%	-2%	/	3%	/	1%[1.84 µM]
SMILES	p53ts 39C tox	Imprint erasure	IMPase inh	IkB sig inh	FLuc inh	p53ts 32C kill
N#CC(=NCCO)C1=C(O)c2ccccc2C1=O	-16%[9.22 µM]	0%[10.9 µM]	/	-1%[11.4 µM]	0%[11.4 µM]	?
CC(=O)Nc1ccc(SCC(=O)c2cc(C)n(Cc3cccs3)c2C)cc1	2.5µM*	-27%	5	0%	-3%	2.5µM*
CSc1oc(-c2ccc(F)cc2)nc1S(=O)(=O)c1ccc(Br)cc1	?	-12%[10.9 µM]	/	?	/	-2%
CCOC(=O)CC(=O)CSc1nc(-c2cccnc2)ccc1C#N	-7%	-2%	-10	-1%	-7%	-15%
CCOC(=O)c1sc2nc3c(cc2c1N)COC(C)(CC)C3 (stereo unspecified)	/	/	-8	/	/	/
Cc1ccc(NS(=O)(=O)c2c(C)nc3sccn3c2=O)c(Cl)c1	38%	-6%[10.9 µM]	?	-5%	/	16%
CCn1c(=O)cc(OCC(=O)Nc2cc(OC)c(OC)c(OC)c2)c2ccccc21	-7%	13%[10.9 µM]	/	?	/	-3%
O=C(COc1cccc2cccnc12)Nc1nccs1	?	-47%	1	?	16µM*	?
COc1ccccc1OCCCCn1c(C2CC(=O)N(c3ccccc3Cl)C2)nc2ccccc21 (stereo unspecified)	20µM*	-6%[10.9 µM]	/	?	/	?
COC(=O)c1ccc2c(=O)n(CCCCCC(=O)N3CCN(c4cc(C)ccc4C)CC3)c(=O)[nH]c2c1	6.3µM*	13%[10.9 µM]	/	?	/	16µM*
CCN(CC)c1ccc2c(Cl)c(Br)c(=O)oc2c1	?	/	?	?	-3%	13µM*
CN1[C@@H]2CC(OC(=O)[C@@H](CO)c3ccccc3)C[C@H]1[C@H]1O[C@H]12 (stereo partly specified)	/	/	18	3%	2%	/
O=C(Nc1ccc(OC(=O)c2ccco2)cc1)c1ccco1	0%	-14%	2	0%	13µM*	1%
Cc1cccc(C2C=C(c3ccc(F)cc3)Nc3nc4ccccc4n32)c1 (stereo unspecified)	10µM*	-26%[10.9 µM]	/	?	/	20µM*
CCn1c(=N)n(CCOc2ccc(Br)cc2)c2ccccc21	13µM*	-17%[10.9 µM]	/	?	/	?
Cc1ccc(C=Nc2ccc(N(C)C)cc2)o1	-10%	-42%	43	?	3.2µM*	-10%
CCN(CC)c1ccc(-c2nc3cnccc3n2C)cc1	?	-40%	3	0%	10µM*	?
COc1ccc(-c2nsc3c(N4CCCC4)ncnc23)cc1	?	-15%	2	0%	0.79µM*	?
Cc1cn2c(=O)cc(COc3ccccc3NC(=O)c3ccc(Cl)cc3)nc2s1	10%	-2%[10.9 µM]	/	0%	/	10%
C[C@@H]1CCC[C@H](C)N1	6%[20.6 µM]	-4%[16.8 µM]	-9[20.6 µM]	2%[25.6 µM]	0%[25.5 µM]	0%[20.6 µM]
Cc1ccc(CS(=O)(=O)c2ncc(Cl)c(C(=O)Nc3nnc(C(C)C)s3)n2)cc1	5µM*	-31%[10.9 µM]	/	0%	/	13µM*
CSc1ccc(/C=C/c2nc3ccccc3n2S(=O)(=O)c2cccc(Cl)c2)cc1	4µM*	-25%[10.9 µM]	/	?	/	3.2µM*
CCN1C(C)=C(C(=O)OC)C(c2ccccc2)N2C(=O)[C@](O)(C(=O)OC)C(c3ccccc3)C(C(C)=O)=C12 (stereo partly specified)	6%[9.22 µM]	/	/	/	/	-1%[9.22 µM]
CCc1ccc(C(=O)c2cn(CC(=O)Nc3ccc(Cl)cc3)c3cc4c(cc3c2=O)OCO4)cc1	-19%	-16%[10.9 µM]	/	?	/	11%
Cc1nc(-c2coc3cc(OCC(=O)O)ccc3c2=O)cs1	/	/	-1	/	4µM*	/
COc1ccc(COc2cc(-c3cccc(OC)c3)nc3ccc(NC(C)=O)cc23)cc1	/	-10%	/	/	/	/

Assay outcomes from PubChem.
